Rows were chosen to be rich in hits. Some 0.84% of all compounds tested hit in one or more screens of this group.
TR-FRET SRC-2 ct: TR-FRET artefact, counter-screen to PPARgamma/SRC-2 agonist assay | active compounds read high | hit rate 0.4% among 200,000 | TR-FRET ratio at 8 µM | AID 1049
PPARg SRC-2 ag: PPARgamma-driven SRC-2 recruitment agonism; P37231; PPARgamma LBD-SRC-2 recruitment, biochemical; activation, % at 8 µM; hit rate 0.34% among 200,000; AID 1032; in the data active means activation above about 22%
Target sequence (P37231 whole entry, looked up, the tested form may be a part): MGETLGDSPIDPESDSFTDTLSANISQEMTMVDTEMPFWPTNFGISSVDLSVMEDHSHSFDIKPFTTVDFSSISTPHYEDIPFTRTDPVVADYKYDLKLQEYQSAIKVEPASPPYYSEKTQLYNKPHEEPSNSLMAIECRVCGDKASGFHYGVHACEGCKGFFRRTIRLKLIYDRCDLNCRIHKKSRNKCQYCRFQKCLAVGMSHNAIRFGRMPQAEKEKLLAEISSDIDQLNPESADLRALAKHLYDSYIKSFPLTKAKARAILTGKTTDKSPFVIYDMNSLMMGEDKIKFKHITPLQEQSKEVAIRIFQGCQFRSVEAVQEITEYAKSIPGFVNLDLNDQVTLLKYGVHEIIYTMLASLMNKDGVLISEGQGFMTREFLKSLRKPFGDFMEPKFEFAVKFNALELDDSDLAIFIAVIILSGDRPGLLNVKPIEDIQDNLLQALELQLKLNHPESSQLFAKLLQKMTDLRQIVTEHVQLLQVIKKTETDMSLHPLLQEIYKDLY
SRC1 TRFRET art: TR-FRET artefact, counter-screen to PPARgamma/SRC-1 agonist assay | TR-FRET detection artefact counter-screen, emission ratio; active compounds read high | TR-FRET ratio at 8 µM | hit rate 0.34% among 99,000; in the data active means TR-FRET ratio above about 2300
PPARg SRC3 recr: promotes SRC-3 coactivator recruitment by human PPARgamma | biochemical PPARgamma/SRC-3 coactivator recruitment assay | hit rate 0.26% among 200,000 | activation, % at 8 µM; in the data active means activation above about 23%
SRC3 TRFRET art: counter-screen for PPARgamma SRC-3 recruitment agonists: TR-FRET artefact; PPARgamma/SRC-3 format; active compounds read high; TR-FRET ratio at 8 µM; hit rate 0.39% among 99,000
PPARg SRC1 recr: agonists of human PPARgamma SRC-1 coactivator recruitment. P37231. PPARgamma-SRC-1 coactivator recruitment biochemical assay. activation, % at 8 µM. hit rate 0.41% among 200,000. AID 631; in the data active means activation above about 19%
PPARg SRC2 conf: human PPARgamma SRC-2 recruitment agonism, confirmation | activation, % at 8 µM | shares compounds with PPARg SRC3 recr | hit rate 52% among 790 | biochemical SRC-2 recruitment by PPARgamma; in the data active means activation above about 22%
PPARg SRC1 conf: human PPARgamma SRC-1 recruitment agonism, confirmation; hit rate 43% among 790; PPARgamma–SRC-1 coactivator recruitment biochemical assay; shares compounds with PPARg SRC3 recr; AID 1300; activation, % at 8 µM; in the data active means activation above about 20%
PPARg SRC3 ag: confirmation of agonists of SRC-3 recruitment by human PPARgamma; activation, % at 8 µM; shares compounds with PPARg SRC3 recr; biochemical PPARgamma-SRC-3 coactivator recruitment, agonist mode; hit rate 29% among 790; in the data active means activation above about 24%
Of the large screens only hits and unclear results are named; the others gave an inactive call (follow-up assays come after a bar, where shown). Unless noted, no stated cut-off is given here; in the data, active means TR-FRET ratio above about 2000; inactive means the rest.

CCOC(=O)C1C(=O)C=C(c2ccc([N+](=O)[O-])cc2)CC1c1ccccc1 (stereo unspecified)	none (no result: SRC1 TRFRET art, SRC3 TRFRET art)
Oc1ccc(N=Cc2ccc(-c3cccs3)s2)cc1	PPARg SRC-2 ag 26, PPARg SRC1 recr 37 (no result: SRC1 TRFRET art, SRC3 TRFRET art) | PPARg SRC2 conf 53 | PPARg SRC1 conf 46 | PPARg SRC3 ag 30
Cc1cc(C)n(-c2ccc(C(=O)OCC(=O)c3ccc(Br)s3)cc2)n1	TR-FRET SRC-2 ct 3035, PPARg SRC-2 ag 28, PPARg SRC3 recr 36, PPARg SRC1 recr 20 (no result: SRC1 TRFRET art, SRC3 TRFRET art) | PPARg SRC2 conf 29 | PPARg SRC1 conf 22 | PPARg SRC3 ag inactive
O=[N+]([O-])c1ccc(N/N=C/c2ccc[nH]2)cc1	PPARg SRC-2 ag 28 | PPARg SRC2 conf inactive | PPARg SRC1 conf inactive | PPARg SRC3 ag inactive
N#Cc1c(N)nc2c3c(sc(=N)c2c1N)NC(=O)CC3c1ccccc1 (stereo unspecified)	TR-FRET SRC-2 ct 2053, PPARg SRC3 recr 26, PPARg SRC1 recr 27 (no result: SRC1 TRFRET art, SRC3 TRFRET art) | PPARg SRC2 conf inactive | PPARg SRC1 conf inactive | PPARg SRC3 ag inactive
NC(=O)c1sc2nc(-c3ccco3)ccc2c1N	PPARg SRC3 recr 30 (no result: SRC1 TRFRET art, SRC3 TRFRET art) | PPARg SRC2 conf inactive | PPARg SRC1 conf inactive | PPARg SRC3 ag inactive
Cc1ccc(NC(=O)COc2ccc(S(=O)(=O)N3CCOCC3)cc2)cc1	none (no result: SRC1 TRFRET art, SRC3 TRFRET art)
O=C(CSc1nnc(-c2ccc(S(=O)(=O)N3CCOCC3)cc2)o1)c1ccccc1F	none (no result: SRC1 TRFRET art, SRC3 TRFRET art)
CC(C)OP(=O)(OC(C)C)C(C)NC(=O)Cc1ccccc1 (stereo unspecified)	none
COc1cccc(C2C3=C(Nc4[nH]n(-c5ccccc5)c(=O)c42)c2ccccc2C3=O)c1 (stereo unspecified)	PPARg SRC3 recr 33, PPARg SRC1 recr 22 | PPARg SRC2 conf 54 | PPARg SRC1 conf 54 | PPARg SRC3 ag 56
COc1ccc(-c2cnn(C3CCS(=O)(=O)C3)c2N)cc1 (stereo unspecified)	none (no result: SRC1 TRFRET art, SRC3 TRFRET art)
CCN(CC)C(=O)c1cn(CCC#N)nc1-c1ccc2c(c1)OCCO2	none
Cc1ccc(S(=O)(=O)Nc2cnn(-c3ccccc3)c(=O)c2Cl)cc1	TR-FRET SRC-2 ct 2289, PPARg SRC-2 ag 39, SRC1 TRFRET art 3010, PPARg SRC3 recr 28, SRC3 TRFRET art 2439, PPARg SRC1 recr 34 | PPARg SRC2 conf 47 | PPARg SRC1 conf 35 | PPARg SRC3 ag 28
COc1cccc(-c2cc3c(=O)n(-c4ccccc4)c(=S)[nH]c3s2)c1	TR-FRET SRC-2 ct 1988, PPARg SRC-2 ag 31, PPARg SRC1 recr 23 (no result: SRC1 TRFRET art, SRC3 TRFRET art) | PPARg SRC2 conf inactive | PPARg SRC1 conf inactive | PPARg SRC3 ag inactive
O=C(c1ccco1)N1CCN(S(=O)(=O)c2ccccc2[N+](=O)[O-])CC1	none
O=C(Nc1ccc(S(=O)(=O)NCc2ccccc2)cc1)c1ccc(Br)o1	none (no result: SRC1 TRFRET art, SRC3 TRFRET art)
C=CCn1c(=S)[nH]c2scc(-c3cccs3)c2c1=O	TR-FRET SRC-2 ct 3332, PPARg SRC-2 ag 76, SRC1 TRFRET art 3938, PPARg SRC3 recr 42, SRC3 TRFRET art 3585, PPARg SRC1 recr 68 | PPARg SRC2 conf 78 | PPARg SRC1 conf 55 | PPARg SRC3 ag 47
c1cc2c(cnc3cscc32)s1	TR-FRET SRC-2 ct 2391, PPARg SRC-2 ag 53, SRC1 TRFRET art 3316, PPARg SRC3 recr 29, SRC3 TRFRET art 2526, PPARg SRC1 recr 49 | PPARg SRC2 conf 62 | PPARg SRC1 conf 51 | PPARg SRC3 ag 42
CCOC(=O)c1c(NC(=O)CSc2nc3cc(Cl)ccc3s2)sc(C(C)=O)c1C	none
Cc1ccc(C)c(S(=O)(=O)N2CCCOC2CNC(=O)C(=O)NCc2ccncc2)c1 (stereo unspecified)	none
C/C(CC(=O)NC(C)(C)C)=N\NC(N)=S	PPARg SRC1 recr 21 | PPARg SRC2 conf inactive | PPARg SRC1 conf inactive | PPARg SRC3 ag inactive
COc1ccc(NC(=O)c2sc(=S)[nH]c2N)cc1	PPARg SRC3 recr 28 (no result: SRC1 TRFRET art, SRC3 TRFRET art) | PPARg SRC2 conf inactive | PPARg SRC1 conf inactive | PPARg SRC3 ag inactive
CCOC(=O)c1c(-c2ccccc2)csc1NC(=O)c1ccc(S(=O)(=O)N2CC(C)OC(C)C2)cc1 (stereo unspecified)	none (no result: SRC1 TRFRET art, SRC3 TRFRET art)
